In ChEMBL document CHEMBL1157539, “Thousands of chemical starting points for antimalarial lead identification” (Nature, 2010):

system: Plasmodium falciparum; assay: GSK_TCMDC: Inhibition of Plasmodium falciparum Dd2 in whole red blood cells, using parasite LDH activity as an index of growth. Test compounds present at 2uM; format: functional

Row | Structure (SMILES) | Inhibition
1 | COc1c(C2CCN(CCCCNC(=O)c3ccc(-c4ccc(C#N)cc4)cc3)CC2)cc(Cl)c2c1CCCC2 | 59%
2 | COc1cc2nccc(Nc3cccc(Oc4ccccc4)c3)c2cc1OC.Cl | 95%
3 | Cc1cc(=NN=Cc2cccc(Cl)c2)c2ccc(F)cc2[nH]1 | 98%
4 | c1ccc(-c2nc(NC3CCCCC3)cc(C3CC3)n2)nc1 | 76%
5 | Cc1cccc2nc(-c3cccc(-c4ccc(NC(=O)c5c[nH]cn5)cc4)c3)[nH]c12 | 48%
6 | CCOC(=O)c1c(C)n(-c2ccccc2)c2ccc(O)cc12 | 87%
7 | CC(C)c1sc(N2CCCCC2)nc1C(=O)Nc1ccc(F)cc1C(F)(F)F.O=C(O)C(F)(F)F | 98%
8 | CS(=O)(=O)N1CC2(CCN(CCC(NC(=S)Nc3ccccc3)c3ccc(Cl)c(Cl)c3)CC2)c2ccccc21 (stereo unspecified) | 80%
9 | Cl.O=C(N[C@@H](Cc1ccccc1)[C@H](O)CNC1CCc2ccccc2C1)c1cc(C2CCCC2)cc(N2CCCC2=O)c1 (stereo partly specified) | 76%
10 | O=C(/C=C/c1ccc(Cl)c(Cl)c1)NCCCCCN1CC[C@H](NC(=O)c2ccc3c(c2)OCO3)C1 | 3%
11 | CCOc1ccc(NC(=O)c2cccc(CN3CCCN(Cc4cccc(O)c4)CC3)c2)cc1.O=C(O)C(F)(F)F | 23%
12 | O=C(NCCN1CCOCC1)c1ccc(-c2ccc(CNCCCc3ccccc3)cc2)nc1.O=C(O)C(F)(F)F | 10%
13 | Nc1ccc2[nH]cc(C3CCN(CCC4CCN(C(=O)/C=C/c5ccc(Cl)c(Cl)c5)CC4)CC3)c2n1 | 78%
14 | O=C(Cc1cccnc1)N(Cc1ccc(-c2ccc(CNCc3cccnc3)cn2)cc1)C1CCN(Cc2ccccc2)CC1.O=C(O)C(F)(F)F | 6%
15 | Nc1nc2ccc(S(=O)(=O)Nc3ccc(C(=O)N[C@@H](CCC(=O)O)C(=O)O)c(F)c3)cc2c(=O)[nH]1 | 16%
16 | COC(=O)C(NC(=O)NC1CCN(c2ccnc(Nc3ccc(F)cc3)n2)C1)c1ccccc1 (stereo unspecified) | 8%
17 | CNC(=O)c1cnc(Nc2ccc(N3CCOCC3)cc2)nc1Nc1cccc(OC)c1.O=C(O)C(F)(F)F | 41%
18 | COc1cc(N(C)Cc2cnc3nc(N)nc(N)c3n2)cc(OC)c1OC | 2%

Row | Structure (SMILES) | Inhibition
19 | CCCc1cc(OC)c(CC2c3cccc(O)c3CCN2C)cc1OC.Cl (stereo unspecified) | 99%
20 | O=C(NCCc1ccccc1)N(Cc1ccccc1-c1ccc(CNC2CCCC2)cc1)C1CCN(Cc2ccccc2)CC1.O=C(O)C(F)(F)F | 95%
21 | CCCSc1nc2c(c(=O)n1Cc1ccco1)C1(CCCCC1)Cc1ccccc1-2 | 95%
22 | N#Cc1ccc(OCCN(Cc2ccccc2C(F)(F)F)c2ccc(C#N)c(C(F)(F)F)c2)cc1 | 84%
23 | CC(=NNC(S)=Nc1ccccc1Cl)c1ccccn1 | 99%
24 | COc1ccc(-c2cc3ncn(CC(=O)N4CCN(c5cccc(OC)c5)CC4)c(=O)c3s2)cc1 | 26%
25 | O=C(Nc1ccc(Cl)c(Cl)c1)N1CCC(CNCc2cccc([N+](=O)[O-])c2)CC1.O=C(O)C(F)(F)F | 6%
26 | COc1cc(NC(=O)c2ccc(-c3ccccc3)cc2)ccc1OCCCN1CCC(c2ccccc2)CC1.Cl | 30%
27 | CCOc1cc(C(=O)Nc2ccc3nc(N4CCN(C)CC4)cc(C)c3c2)cc(OCC)c1OCC | 50%
28 | CN1C(C)(C)CC(NC(=O)c2ccc(-c3nc4cc(Cl)c(Cl)cc4[nH]3)cc2)CC1(C)C | 97%
29 | COc1ccccc1CCNc1nc(C)cc(N[C@@H](Cc2ccccc2)C(=O)NCc2cccc(F)c2)n1.O=C(O)C(F)(F)F | 86%
30 | CC(=O)Nc1nc(C(=O)Nc2cccc(-c3ccc(-c4nc5cccc(C)c5[nH]4)cc3)c2)cs1 | 61%
31 | Cc1cccc(-n2c(Nc3ccc(C)c(Cl)c3)nc3ccc(S(=O)(=O)NC(C)C(C)C)cc32)c1 (stereo unspecified) | 97%
32 | O=C(NC(CCCN1CCC2(CC1)OCc1ccccc12)c1ccc(Cl)c(Cl)c1)c1cc(C(F)(F)F)cc(C(F)(F)F)c1 (stereo unspecified) | 99%
33 | CCC(C)NC(=O)Nc1ccc(-c2cccc(-c3nc4cccc(C)c4[nH]3)c2)cc1 (stereo unspecified) | 83%
34 | COc1ccc2ncc(F)c(CCN3CC(O)C(CNCc4ccc5oc(=O)ccc5c4)C3)c2n1.Cl (stereo unspecified) | 6%
35 | CCOc1cc(C(=O)Nc2cccnc2)ccc1-c1nc2cc(Cl)c(Cl)cc2[nH]1 | 70%
36 | Cl.N=C(NCCc1ccc(Cl)cc1)c1ccc(Cl)c(Cl)c1 | 42%
